MITF TRPM1 inh = inhibitors of MITF-dependent TRPM1 promoter reporter, primary screen, cell-based, SK-MEL-5, single point, luciferase | AID 488899, 2010 | inhibition, % at 12.5 µM | 0.83% of 330,000 active | SK-MEL-5 TRPM1 promoter luciferase, 24 h;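 active means mean inhibition across replicates of 60% or more, whatever share of single replicates reaches that level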
EWS-Fli block = EWS/Fli-driven NR0B1 reporter inhibitors, primary screen, A673 cells, NR0B1 luciferase, luminescence, MLPCN library; AID 651661, 2012; viability-normalised; inhibition, % at 12.6 µM; 0.67% of 350,000 active;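 active means mean inhibition of at least 50% after viability correction, with every replicate also passing that limit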;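 further: firefly luciferase signal divided by Alamar Blue viability fluorescence both relative to DMSO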
MITF act = activators of MITF-driven TRPM1 promoter reporter, primary screen, cell-based, SK-MEL-5, luciferase, single point. SK-MEL-5 TRPM1-promoter luciferase, 24 h; % of positive control, neutral wells = 0. activation, % at 12.5 µM. 0.75% of 300,000 active;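 active means mean activation of at least 80% with every replicate also reaching 80%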;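 further: 0% = neutral control wells and 100% = parthenolide positive control wells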
esBAF inh = Bmi1 luciferase reporter increase in mESCs, primary screen, esBAF inhibitor project, mouse ES cells, Bmi1 luciferase knock-in, single point. 24 h; 100% = twice the neutral-well signal. reporter increase, % at 12.5 µM. 2% of 350,000 active. AID 602393, 2012; in the data active means activation above about 40%;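 further: 0% = median of the plate's neutral control wells and 100% = double that signal; a rise in the Bmi1 reporter signal indicates esBAF inhibition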
Wnt act = Wnt/beta-catenin pathway activators, primary screen, cell-based, plate reader, single point; Wnt/beta-catenin reporter cell assay, activator; activation, % at 9.35 µM; 1.2% of 300,000 active; in the data active means activation above about 30%, passing the limit was not always enough;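 further: 0% = neutral control wells and 100% = positive control wells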
PAX8 inh HTS = inhibitors of PAX8-driven TPO luciferase reporter, primary screen, RMG-I cells, single concentration; SteadyGlo, 24 h; inhibition, % at 12.6 µM; 1.2% of 360,000 active; AID 652154, 2013;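 active means mean replicate inhibition at least 60% with every replicate also reaching 60%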;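 further: luciferase light reporting Pax8 driven TPO promoter activity; plate controls were median of neutral control wells for no effect and mitoxantrone controls for full effect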
* = called active by the depositor. Sampled rows, rich in hits. Any-hit rate of the full collection: about 4%.

For Cn1c(=O)c([N+](=O)[O-])c(Cl)c2ccccc21 the results were MITF TRPM1 inh 95*, EWS-Fli block 61*, MITF act -94, esBAF inh -1, Wnt act -1 and PAX8 inh HTS 101*.
For Oc1ccc(-c2nnc(SCC3CCCCC3)o2)cc1 the results were MITF TRPM1 inh -63, esBAF inh inconclusive, Wnt act 53* and PAX8 inh HTS -161.
`COc1ccc(Nc2nc(N)nc(CCl)n2)cc1` gave MITF TRPM1 inh -66, EWS-Fli block 44, Wnt act 15 and PAX8 inh HTS 101*.
Cc1noc(C)c1S(=O)(=O)Nc1ccc2c(c1)C(=O)N([C@H](C)CO)C[C@@H](C)[C@H](CN(C)C(=O)Nc1ccc(F)cc1)O2 was read as EWS-Fli block -5, esBAF inh 0 and PAX8 inh HTS -9.
For O=C1NC(c2ccc(O)cc2)Nc2ccccc21 (centres undefined) the results were MITF TRPM1 inh -8, EWS-Fli block -33, esBAF inh 19, Wnt act 9 and PAX8 inh HTS -36.
Screening O=C(CCl)NCc1cc(-c2ccc(Cl)cc2)no1 returned MITF TRPM1 inh 22, EWS-Fli block 62*, MITF act -13, Wnt act 1 and PAX8 inh HTS 64*.
`C[C@@H]1CCCCO[C@H](CN(C)CC2CCCCC2)[C@H](C)CN([C@H](C)CO)C(=O)c2cc(NC(=O)Nc3ccc(C(F)(F)F)cc3)ccc2O1` gave EWS-Fli block 75*, esBAF inh -81 and PAX8 inh HTS 9.
For CCOC(=O)CSc1nc2cc3c(cc2cc1C#N)OCO3 the results were MITF TRPM1 inh -90 and MITF act 90*.
`CC(C)(C)OC(=O)N[C@@H](Cc1ccccc1)c1nnc(SCC(N)=O)o1` gave MITF TRPM1 inh -1, EWS-Fli block -6, esBAF inh 3, Wnt act 1 and PAX8 inh HTS -4.
O=C(NC[C@H]1CC[C@H]2[C@H](CN2Cc2nccs2)O1)C1CCC1 was read as EWS-Fli block 0.
Screening O=C(C[C@@H]1C[C@H]2c3cc(NC(=O)Nc4ccc(C(F)(F)F)cc4)ccc3O[C@H]2[C@H](CO)O1)NCCc1ccccc1 returned EWS-Fli block 43, esBAF inh 3 and PAX8 inh HTS 100*.
`C[C@@H]1CCCCO[C@H](CN(C)C(=O)NC2CCCCC2)[C@@H](C)CN([C@H](C)CO)C(=O)c2cc(NC(=O)Nc3ccc(C(F)(F)F)cc3)ccc2O1` gave EWS-Fli block 4, esBAF inh -9 and PAX8 inh HTS -2.
`COCCCNC(=O)c1cc(-c2cccnc2)nc2ccccc12` gave MITF TRPM1 inh -1, EWS-Fli block 3, MITF act 0, esBAF inh -2, Wnt act 0 and PAX8 inh HTS -4.
`O=C(c1ccncc1)N1C[C@@H]2[C@H](c3ccccc31)[C@H](CO)N2Cc1ccc(F)cc1` gave EWS-Fli block 2, esBAF inh 1 and PAX8 inh HTS 2.
O=C(N/N=C/C(Cl)=C\c1ccccc1)c1cnccn1 was read as MITF TRPM1 inh -25 and MITF act 27.
Screening CCOC(=O)CNC(=O)c1sc(NC(=O)c2ccccc2F)nc1C returned MITF TRPM1 inh -39, EWS-Fli block -70, MITF act 45, esBAF inh 57* and Wnt act 17.
Screening COc1cccc(-c2ccc([C@H]3[C@H](CO)N4C(=O)CN(C(=O)C5CCC5)C[C@@H]34)cc2)c1 returned EWS-Fli block -8 and PAX8 inh HTS -19.

Source: PubChem BioAssay
